Laboratory results published in paper PMC6919601, “Identification of Plasmodium dipeptidyl aminopeptidase allosteric inhibitors by high throughput screening” (PLoS ONE, 2019).
The campaign covered roughly 110,000 compounds. About 230 (0.21%) showed an effect of 50% or more. The full list was thinned out, with strong results kept by preference.

What follows are molecules tested against DPAP1 (Plasmodium falciparum, UniProt Q8IIJ9) (assay: primary screen, percent inhibition; read by cleavage of a fluorogenic dipeptide substrate; higher = more effect of the substance).
Set-up: species or system P. falciparum D10 trophozoite lysates; single well
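Also: 30 min substrate incubation versus DMSO and 10 µM JCP410 controls.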

Chain of DPAP1 (Q8IIJ9 whole entry, looked up): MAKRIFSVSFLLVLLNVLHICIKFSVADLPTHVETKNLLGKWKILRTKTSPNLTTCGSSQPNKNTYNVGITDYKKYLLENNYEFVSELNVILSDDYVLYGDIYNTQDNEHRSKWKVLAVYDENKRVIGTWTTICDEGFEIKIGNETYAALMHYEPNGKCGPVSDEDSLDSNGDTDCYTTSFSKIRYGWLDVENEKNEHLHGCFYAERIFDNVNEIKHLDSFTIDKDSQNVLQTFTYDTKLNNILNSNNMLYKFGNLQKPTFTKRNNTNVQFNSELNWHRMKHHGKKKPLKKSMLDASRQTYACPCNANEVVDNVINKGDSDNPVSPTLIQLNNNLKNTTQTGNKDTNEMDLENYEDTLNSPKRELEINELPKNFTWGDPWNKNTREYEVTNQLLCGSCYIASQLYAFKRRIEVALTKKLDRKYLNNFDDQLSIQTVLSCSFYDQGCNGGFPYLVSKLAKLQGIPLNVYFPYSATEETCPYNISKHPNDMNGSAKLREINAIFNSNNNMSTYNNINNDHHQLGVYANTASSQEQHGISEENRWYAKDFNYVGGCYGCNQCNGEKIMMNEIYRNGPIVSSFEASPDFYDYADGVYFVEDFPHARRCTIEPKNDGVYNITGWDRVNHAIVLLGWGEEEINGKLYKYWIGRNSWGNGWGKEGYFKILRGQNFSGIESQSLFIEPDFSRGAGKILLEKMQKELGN

| SMILES | % Inhibition @ 10 uM |
| --- | --- |
| CC1CCN(C(=O)CCN2C(=O)c3ccccc3C2=O)CC1 | 2.06% |
| COc1ccccc1C(=O)Nc1cccc(F)c1 | -5.29% |
| CCOc1ccc(C2CC(=O)N3CN(C(C)c4ccccc4)CSC3=C2C#N)cc1 (stereo not drawn) | 53.1% |
| CCOC(=O)C1=C(O)/C(=C\c2cc(C)n(-c3cc(C)ccc3OC)c2C)N=C1C | 3.47% |
| CC(=O)c1ccc(OCCOc2ccc(C(C)=O)cc2)cc1 | -6.82% |
| Cn1ccc(C(=O)Nc2sc3c(c2C(N)=O)CCCCC3)n1 | 47% |
| CC(C)c1ccc(C2C(C#N)=C(N)SC(N)=C2C#N)cc1 | 46.7% |
| CCSc1cc(C)nc2ncnn12 | 7.56% |
| O=C(c1ccco1)N1CCN(c2nc3ccccc3n3nnnc23)CC1 | 2.76% |
| O=C(O)c1cccc2c1NC(C(=O)O)C1CC=CC21 (stereo not drawn) | 65.6% |
| O=C1/C(=C\c2cccnc2)CN(Cc2ccccc2)C/C1=C\c1cccnc1 | 0.287% |
| N#CC1=C2SCN(Cc3cccnc3)CN2C(=O)CC1c1ccc(F)cc1 (stereo not drawn) | 55.3% |
| Cc1nc2c(nc(C)n2-c2ccccc2)s1 | 2.92% |
| COc1ccc(S(=O)(=O)N2CCSC2c2ccccc2Cl)cc1 (stereo not drawn) | 68.6% |
| Cc1ccc(-c2nn3c(C4COc5ccccc5O4)nnc3s2)cc1C (stereo not drawn) | 2.89% |
| O=C(CN1CCCC1)Nc1c2c(nc3ccccc13)N(c1ccccc1)CC2 | 0.144% |
| O=C(Nc1ccc(F)c(Cl)c1)c1cc2nc(C(F)F)cc(C(F)F)n2n1 | -8.02% |
| CCOc1c(/C=C2/S/C(=N\c3ccccc3)N(C)C2=O)cccc1OC | 1.57% |
| CN(C)CCN(Cc1ccccc1)c1ncnc2onc(-c3ccc(F)cc3)c12 | -2.52% |
| COc1ccc(-n2c(=S)[nH]c3sc4c(c3c2=O)CCCCC4)cc1 | 12.4% |
| Cn1c(=O)c2c(nc(CN3CCc4ccccc4C3)n2CCCc2ccccc2)n(C)c1=O | 59.1% |
| Cc1cc(Cl)ccc1N(CC(=O)Nc1ccc2c(c1)OCO2)S(=O)(=O)c1ccccc1 | 8.03% |
| Cc1cc(C(F)(F)F)c(C#N)c(SCc2ccccc2)n1 | 2.23% |
| CC(NC(=O)c1noc2c1COc1ccccc1-2)c1ccc2c(c1)OCCO2 (stereo not drawn) | 21.3% |
| COc1cc(C2C(C#N)=C(N)SC(N)=C2C#N)ccc1O | 28.3% |
| COc1ccc2nc(Cl)c(C3CC(c4ccc(Cl)cc4)=NN3C(C)=O)cc2c1 (stereo not drawn) | 4.18% |
| Cc1ccc(C2CC(=O)N3CN(C4CCCCC4)CSC3=C2C#N)cc1 (stereo not drawn) | 25.9% |
